Assay outcomes (PubChem)
This is a sample that favours compounds with a hit; in the whole collection about 2.2% have one here.
EWS-Fli inh = EWS/Fli-driven NR0B1 reporter inhibitors, primary screen, A673 cells, NR0B1 luciferase, luminescence, MLPCN library; viability-normalised; inhibition, % at 12.6 µM; actives 0.67% (n = 350,000);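 active means mean inhibition of at least 50% after viability correction, with every replicate also passing that limit; inconclusive means mean reaches 50% but only one of two replicates passes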;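 further: firefly luciferase signal divided by Alamar Blue viability fluorescence both relative to DMSO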
Shn3 inh set2 = reduction of Shn3 3'UTR firefly luciferase signal, primary screen, Schnurri-3 inhibitor project, cell-based, Clone20 osteoblasts, set 2; actives 0.52% (n = 360,000); AID 588674, 2011; inhibition, % at 12.5 µM; Clone20 osteoblast Shn3 3'UTR firefly luciferase, 24 h;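 active means mean inhibition of at least 75% with every replicate also reaching 75%; inconclusive means mean inhibition at least 75% but some replicate below; inactive means mean inhibition below 75%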;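 further: 0% = median of neutral control wells and 100% = pilot-screen positive control compound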
TRPM1 prom inh = inhibitors of MITF-dependent TRPM1 promoter reporter, primary screen, cell-based, SK-MEL-5, single point, luciferase. inhibition, % at 12.5 µM. SK-MEL-5 TRPM1 promoter luciferase, 24 h. actives 0.83% (n = 330,000);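 active means mean inhibition across replicates of 60% or more, whatever share of single replicates reaches that level; inconclusive means some that reach 60%, reason not given; inactive means mean inhibition across replicates below 60%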
PAX8 reporter = inhibitors of PAX8-driven TPO luciferase reporter, primary screen, RMG-I cells, single concentration; SteadyGlo, 24 h; inhibition, % at 12.6 µM; actives 1.2% (n = 360,000); AID 652154, 2013;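 active means mean replicate inhibition at least 60% with every replicate also reaching 60%; inconclusive means only one of the two criteria is met; inactive means mean below 60% and not all replicates reaching 60%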;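 further: luciferase light reporting Pax8 driven TPO promoter activity; plate controls were median of neutral control wells for no effect and mitoxantrone controls for full effect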
LGR2 inh = inhibitors of bursicon-induced LGR2 CRE-luciferase signal, primary screen, cell-based, HEK293, CRE-luciferase reporter, bursicon stimulation; Drosophila bursicon receptor LGR2 (rickets); AID 720647, 2013; inhibition, % at 9.99 µM; bursicon-stimulated, 4 h; actives 0.35% (n = 380,000);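 active means drop in luminescence signal, shown as inhibition above about 50% in the replicate tests, limit read from the data, passing the limit was not always enough; inconclusive means probably only some replicates passing the limit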;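 further: agonist challenge used bursicon conditioned medium at about half maximal strength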
LMP1 NFkB inh = EBV LMP1-driven NF-kappaB luciferase reporter inhibitors, primary screen, cell-based, luminescence, single point; LMP1-induced NF-kappaB luciferase reporter cells; inhibition, % at 12.5 µM; actives 0.69% (n = 350,000); in the data active means inhibition above about 41%; inconclusive means no clear call, values can overlap the other calls;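 further: 0% = neutral control wells and 100% = reference inhibitor control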
* marks the source's active call; other numbers are inactive results; ? = inconclusive; . = not tested or not shown; ! = not confirmed by another sample.

SMILES	EWS-Fli inh	Shn3 inh set2	TRPM1 prom inh	PAX8 reporter	LGR2 inh	LMP1 NFkB inh
CCCCNc1c(-c2ccc(OC)c(SC3CCCCC3)c2)nc2ccc(C)cn12	27	96*	7	38	52*!	25
CC(C)CC(=O)NC(c1cccs1)c1ccc2cccnc2c1O (configuration not stated)	.	89*	?	.	.	37
COc1ccc(OC)c(-c2nnc3n2N=C(c2ccc(OC)c(OC)c2)CS3)c1	56*	17	50	53	-23	14
CC(OC(=O)/C=C/c1ccco1)C(=O)Nc1cccc([N+](=O)[O-])c1 (configuration not stated)	-4	25	13	7	.	0
O=C(C[C@H]1CC[C@@H]2[C@H](COC[C@@H](O)CN2S(=O)(=O)c2cccc(F)c2)O1)Nc1ccc(-c2ccccc2)cc1	-78	.	.	72*	-4	.
COCCNC(=S)N(CCc1c(C)[nH]c2ccc(OC)cc12)Cc1cccnc1	7	-4	7	-3	0	42*
COc1cc([N+](=O)[O-])ccc1-c1ccc(/C=C2\C(=O)ON=C2c2ccccc2)o1	38	36	90*	-28	-3	17
C[C@H]1CN([C@@H](C)CO)C(=O)c2cc(/C=C/c3ccccc3)cnc2O[C@@H]1CN(C)C(=O)C1CC1	-12	.	.	.	-2	.
COc1ccccc1CNC(=O)COC(=O)Cc1c(F)cccc1Cl	-4	-7	2	66*	-1	10
COc1ccc(N(C(=O)c2ccco2)C(C(=O)NC2CCCCC2)c2cccs2)cc1OC (configuration not stated)	.	-3	2	.	.	5
CCCNC(=O)N1C[C@H]2[C@@H](c3ccccc31)[C@@H](CO)N2CC1CCCCC1	5	.	.	-17	-9	.
O=C(NCc1nnnn1-c1ccc(F)cc1)c1ccc([N+](=O)[O-])o1	8	-27	34	70*	-3	-24
c1csc(CNc2ccc3c(c2)OCCO3)c1	10	17	-13	-28	51*	3
COC(=O)c1cccc(NC(=O)/C=C/c2cccc([N+](=O)[O-])c2)c1	14	-1	-39	.	-7	0
O=C(/C=C/c1cccnc1)c1ccc([N+](=O)[O-])cc1	.	0	12	2	20	0
Cn1c(SCC(=O)N/N=C/c2ccc([N+](=O)[O-])s2)nnc1-c1ccccc1	49	82	71*	33	8	-9
Cc1cccc(C(=O)O/N=C(\N)c2ccccn2)c1	77*	46	35	84*	100*	38
COc1cc(/C=N\NC(=O)c2ccc(-c3ccccc3)cc2)cc(OC)c1O	-11	-28	-33	75*	-8	2
COc1ccc(-c2nc3ccccc3s2)cc1O	.	61	46	74*	.	37
Oc1cc(NCc2ccc(Cl)cc2)cc2cccnc12	3	10	13	-2	-5	47*
Cc1ccccc1NC(=O)CN1C(=O)C2C3CC(C(Br)C3Br)C2C1=O (configuration not stated)	5	4	-7	63*	8	-4
Cc1cc(/C=c2\sc3nc4ccccc4n3c2=O)c(C)n1-c1ccc(C(=O)O)cc1	-18	-35	3	-3	-18	-10
CCN(CC)S(=O)(=O)c1ccc(NC(=O)Nc2cccc(C(F)(F)F)c2)cc1	.	96*	60*	.	.	27
Cc1ccc(-c2nc(NC(=O)c3nn(C)cc3[N+](=O)[O-])sc2C)cc1C	36	93*	79*	.	38	-28
C[C@@H]1CCCCO[C@@H](CN(C)C(=O)CCC(F)(F)F)[C@H](C)CN([C@@H](C)CO)C(=O)c2cc(NS(=O)(=O)c3ccc(Cl)cc3)ccc2O1	.	.	.	5	-4	.
SMILES	EWS-Fli inh	Shn3 inh set2	TRPM1 prom inh	PAX8 reporter	LGR2 inh	LMP1 NFkB inh
C=C[C@@H](C)[C@@H](OC(=O)Nc1ccc(OC)cc1)c1ccc(OCCO)cc1	2	.	.	-37	.	.
COc1ccc(-c2nsc3c(N4CCCCC4C)ncnc23)cc1 (configuration not stated)	83*	82	86*	?	95*	73*
O=C(O)c1cc2c(s1)-c1ccccc1CC2	.	-20	-3	4	5	10
CCCCC1CCC(C(=O)N(CCCC)c2c(N)n(CCCC)c(=O)[nH]c2=O)CC1 (configuration not stated)	5	69	91*	-1	7	0
COc1ccc(NC(=O)N(C)C[C@@H]2Oc3c(NC(=O)CCCCCC(=O)Nc4ccccc4N)cccc3C(=O)N([C@H](C)CO)C[C@H]2C)cc1	8	.	.	-19	-5	.
Cc1ccc(-n2ncc3c2CCCC3NC(=O)c2ccoc2)cc1C (configuration not stated)	17	20	21	29	-4	11
COc1ccc2[nH]c3c(c2c1)CCN1C(=O)N([C@@H](C)C(=O)NCc2ccc(C)cc2)C(=O)[C@]31C	7	4	1	.	86*	6
C[C@@H]1CCCCO[C@@H](CN(C)C(=O)Nc2ccc3c(c2)OCO3)[C@H](C)CN([C@H](C)CO)C(=O)c2cc(N(C)C)ccc2O1	-1	.	.	11	16	.
CCOC(=O)COc1ccc(S(=O)(=O)NCc2ccncc2)cc1	.	72	9	.	.	18
CCOc1cc(CNCCCN2CCOCC2)cc(Br)c1OCc1ccccc1Cl	42	86*	37	36	?	-27
C[C@H]1CCCCO[C@H](CN(C)C(=O)Nc2ccc(C(F)(F)F)cc2)[C@@H](C)CN([C@@H](C)CO)C(=O)c2cc(NS(=O)(=O)c3ccccc3)ccc2O1	20	.	.	79*	8	.
O=C(Nc1cccc(Cl)c1)Nc1nccs1	.	-13	-52	.	.	-12
COc1cc2c(c(OC)c1OC)-c1ccc(OC)c(=O)cc1C(NC(=O)c1ccccc1)CC2 (configuration not stated)	?	0	33	70*	-18	3
Cc1ccccc1NC1=C/C(=N\S(=O)(=O)c2cccs2)c2ccccc2C1=O	.	98*	87*	110*	.	91*
CC1(C)CCC(=O)N(c2ccc(OC(F)(F)F)cc2)C1=O	-9	6	2	-24	-22	-5
C[C@@H]1CCCCO[C@@H](CN(C)C(=O)c2ccncc2)[C@@H](C)CN([C@@H](C)CO)C(=O)c2cc(NC(=O)c3ccccc3)ccc2O1	.	.	.	.	-4	.
